Source: PubChem BioAssay (NCI)
About 79,000 compounds went through this panel and 15% of them were active in at least one assay; those are over-represented in the sample as a whole. Active and inactive are the calls of the source. No stated cut-off is given here; in the data, active means growth inhibition above about 70%; inactive means the rest.

Assay: NCI Yeast Anticancer Drug Screen. Data for the bub3 strain (AID 167)
Conditions: S. cerevisiae bub3 mutant strain, at 50.0 µM, active compounds read high
Outline: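 Part of a panel of yeast mutants defective in DNA damage repair or cell cycle regulation. Each strain is grown with compound, and inhibition is calculated relative to solvent-treated cultures.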
With `CCC(COCC(CC)C(=O)O)C(=O)O` (centres undefined) the growth inhibition was 12.7% (inactive).
With `c1ccc(CCN=C2c3ccccc3-n3cccc32)nc1` the growth inhibition was 10.6% (inactive).
For `Cc1ccc(N2C(=O)CSC2=S)cc1C`, the growth inhibition was -29% (inactive).
For `C=CC(=O)NC(C)C(=O)O` (centres undefined), the growth inhibition was -10.9% (inactive).
In the case of `COc1ccc(C(=O)/C=C/C(C)=C/C=N/N(C)c2ccccc2)cc1`, the growth inhibition is reported as 17.1% (inactive).
In the case of `O=C(O)c1ccc(C2C3C=CC(C3)C2[N+](=O)[O-])cc1` (centres undefined), the growth inhibition is reported as -12.5% (inactive).
For `c1ccc(CCc2ccnc3ccccc23)cc1`, the growth inhibition was 9.15% (inactive).
In the case of `O=[N+]([O-])c1ccc(Nc2ccccc2)c([N+](=O)[O-])c1`, the growth inhibition is reported as -7.05% (inactive).
For `O=C1CCC2c3ccccc3C(=O)C2C1` (centres undefined), the growth inhibition was -14.1% (inactive).
In the case of `O=C(NNC(=O)c1ccc2ccccc2c1)c1cccc(Br)c1`, the growth inhibition is reported as -5.6% (inactive).
In the case of `N#C/C(=C1\OC(=O)C(c2ccc(Br)cc2)=C1O)c1ccc(Br)cc1`, the growth inhibition is reported as -3.85% (inactive).
With `NC(=O)c1csc([C@@H](O)Cc2ccccc2)n1` the growth inhibition was 8.35% (inactive).
In the case of `CN1c2ccccc2C(=O)NC12CCN(Cc1ccccc1)CC2`, the growth inhibition is reported as 12.3% (inactive).
For `CSc1nc2c([nH]1)c(=O)n(C)c(=O)n2C`, the growth inhibition was 16.8% (inactive).
For `CC(Nc1ncccn1)Nc1ncccn1`, the growth inhibition was -1.95% (inactive).
For `CCc1nc2c([nH]1)c(=O)n(C)c(=O)n2C`, the growth inhibition was -20.6% (inactive).
In the case of `O=C(Nc1ccn(C2CCC(CO)O2)c(=O)n1)c1ccccc1` (centres undefined), the growth inhibition is reported as 4.25% (inactive).
In the case of `C(=N\c1nc2ccccc2s1)/c1cccs1`, the growth inhibition is reported as 3.45% (inactive).
In the case of `CN(C)Cc1cc(C=O)cc(CN(C)C)c1O`, the growth inhibition is reported as 10.7% (inactive).
